Measured values from the supplement of paper PMC3545927.
Some of the results follow. No count for the full screen is at hand.

Molecular target: furin, P09958
Test: furin cleavage Z-score vs untreated control; higher = more cleavage, active = 3.5 or more, inactive = 1 or less, 8 variable residues between constant flanks
Procedure, shortened: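 Read counts from sequencing released DNA gave abundance for each bead-bound 8-mer peptide–cDNA fusion cut by purified furin over 7.5, 15 or 30 min. The cleavage Z-score compares log counts with furin-free reactions after lowess adjustment and median absolute deviation scaling.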
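Note: purified furin at 1:10 enzyme:substrate in 50 mM HEPES pH 7.5.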

Chain of furin, P09958 (P09958 whole entry): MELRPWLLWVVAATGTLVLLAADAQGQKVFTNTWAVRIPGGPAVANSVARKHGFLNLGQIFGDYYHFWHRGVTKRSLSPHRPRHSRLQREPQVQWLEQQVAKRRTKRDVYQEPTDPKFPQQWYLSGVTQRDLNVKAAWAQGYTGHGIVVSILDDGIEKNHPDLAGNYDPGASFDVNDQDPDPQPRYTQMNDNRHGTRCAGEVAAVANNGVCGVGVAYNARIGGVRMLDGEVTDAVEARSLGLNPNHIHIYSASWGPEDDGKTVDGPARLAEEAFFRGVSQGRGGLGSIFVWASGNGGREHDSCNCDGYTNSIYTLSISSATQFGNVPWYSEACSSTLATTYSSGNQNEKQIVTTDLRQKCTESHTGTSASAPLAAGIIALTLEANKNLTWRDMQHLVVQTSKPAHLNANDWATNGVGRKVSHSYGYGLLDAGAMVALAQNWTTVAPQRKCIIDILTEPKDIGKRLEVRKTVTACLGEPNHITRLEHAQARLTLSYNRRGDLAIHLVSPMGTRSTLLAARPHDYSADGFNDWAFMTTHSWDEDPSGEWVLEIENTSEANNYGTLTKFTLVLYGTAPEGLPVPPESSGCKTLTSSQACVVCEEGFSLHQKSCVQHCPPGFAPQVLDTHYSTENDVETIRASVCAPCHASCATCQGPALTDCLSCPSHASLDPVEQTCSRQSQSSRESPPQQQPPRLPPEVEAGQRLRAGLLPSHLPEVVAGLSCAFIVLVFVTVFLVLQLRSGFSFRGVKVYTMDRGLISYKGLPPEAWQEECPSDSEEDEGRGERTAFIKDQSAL

Sequence | furin cleavage Z-score (7.5 min) | furin cleavage Z-score (15 min) | furin cleavage Z-score (30 min)
CAMDECSQHLAGNASASA [HC1691] | -1.05 (inactive) | -0.767 (inactive) | -1.23 (inactive)
CAEHPCHRPSAGNASASA [HC2335] | 0.592 (inactive) | 0.873 (inactive) | -0.909 (inactive)
CADTEVAASCAGNASASA [HC566] | 0.247 (inactive) | 0.504 (inactive) | -0.572 (inactive)
CARGGRDHGDAGNASASA [FS-2014] | -0.697 (inactive) | -0.0412 (inactive) | -1.45 (inactive)
CARGMRALGVAGNASASA [FS-1710] | -0.000681 (inactive) | 0.448 (inactive) | 0.128 (inactive)
CARGKRAITDAGNASASA [FS-2554] | 9.38 (active) | 10.5 (active) | 9.27 (active)
CARGKPGIYRAGNASASA [HC907] | 0.0246 (inactive) | 1.3 | 0.963 (inactive)
CARFGRGFTVAGNASASA [FS-2922] | 0.116 (inactive) | 0.0326 (inactive) | 0.349 (inactive)
CARGKRATTVAGNASASA [FS-3249] | 8.17 (active) | 9.95 (active) | 8.35 (active)
CAWPLYGNEGAGNASASA [HC202] | 0.645 (inactive) | -0.347 (inactive) | 0.229 (inactive)
CAEVVTMTWVAGNASASA [HC148] | 0.302 (inactive) | 0.42 (inactive) | 1.21
CAPALSTGLIAGNASASA [HC502] | 1.72 | 1.24 | -0.0208 (inactive)
CARFDRFILTAGNASASA [FS-2331] | -0.835 (inactive) | 0.56 (inactive) | 1.87
CAMAFTAAVTAGNASASA [HC1056] | 0.143 (inactive) | -0.123 (inactive) | 0.0661 (inactive)
CARNKRYALTAGNASASA [FS-2730] | 4.76 (active) | 6.64 (active) | 8.66 (active)
CARRKRYALTAGNASASA [FS-2231] | 5.6 (active) | 9.1 (active) | 7.92 (active)
CARRKRTAVTAGNASASA [FS-2070] | 8.61 (active) | 9.73 (active) | 8.8 (active)
CAEVVTSTQVAGNASASA [HC2242] | 0.0534 (inactive) | -0.769 (inactive) | -0.513 (inactive)
CAMEECSQMLAGNASASA [HC1746] | 0.461 (inactive) | -0.78 (inactive) | 0.807 (inactive)
CAEVVTTTWVAGNASASA [HC156] | 0.967 (inactive) | 0.111 (inactive) | 0.291 (inactive)
CAIERRKKRSAGNASASA [FS-1341] | 11.5 (active) | 11.5 (active) | 10.3 (active)
CATEKRKKRSAGNASASA [FS-879] | 10.8 (active) | 10.5 (active) | 9.01 (active)

Sequence | furin cleavage Z-score (7.5 min) | furin cleavage Z-score (15 min) | furin cleavage Z-score (30 min)
CASCLTVPASAGNASASA [HC252] | -0.0568 (inactive) | -0.538 (inactive) | -1.9 (inactive)
CAQESQKKRSAGNASASA [FS-1474] | -0.591 (inactive) | -0.0857 (inactive) | 0.142 (inactive)
CAINFRDKRSAGNASASA [FS-667] | 10.5 (active) | 11.5 (active) | 8.52 (active)
CASCLRHKRSAGNASASA [FS-716] | 4.23 (active) | 3.94 (active) | 4 (active)
CAMEECSKHLAGNASASA [HC1734] | 0.481 (inactive) | 1.71 | -0.626 (inactive)
CAVVCCLMSYAGNASASA [HC104] | -0.57 (inactive) | -0.101 (inactive) | -0.447 (inactive)
CAEPVVCCSMAGNASASA [HC2139] | 0.036 (inactive) | -1.42 (inactive) | 1.07
CAVLDSHYQDAGNASASA [HC1400] | -0.288 (inactive) | -1.98 (inactive) | 0.522 (inactive)
CAIERVHKRSAGNASASA [FS-1342] | 6.81 (active) | 7.58 (active) | 7.96 (active)
CASDDRLCRSAGNASASA [FS-1484] | -0.386 (inactive) | 0.196 (inactive) | -1 (inactive)
CATEHRVCRSAGNASASA [FS-508] | 3.96 (active) | 5.27 (active) | 4.89 (active)
CAEYVEIRQVAGNASASA [HC1205] | -0.199 (inactive) | -0.194 (inactive) | 1.29
CARTARAVSPAGNASASA [FS-2611] | 5.89 (active) | 8.14 (active) | 7.16 (active)
CARAARGTSPAGNASASA [FS-2633] | -0.591 (inactive) | -1.01 (inactive) | 1.21
CAFTAAVTSPAGNASASA [HC1057] | -0.794 (inactive) | -0.905 (inactive) | -0.554 (inactive)
CARTARAWGKAGNASASA [FS-3102] | -0.427 (inactive) | 0.174 (inactive) | 1.29
CARTARSEEDAGNASASA [FS-3103] | -1.19 (inactive) | -0.787 (inactive) | 0.992 (inactive)
CARFARHVSPAGNASASA [FS-2138] | 10.5 (active) | 9.18 (active) | 9.56 (active)
CARTARSTNKAGNASASA [FS-2094] | 5.26 (active) | 7.87 (active) | 5.51 (active)
CARPEKSVNKAGNASASA [FS-1759] | -1.61 (inactive) | 0.261 (inactive) | -0.528 (inactive)
CALKAKLMPQAGNASASA [HC1158] | 1.55 | 0.58 (inactive) | -1.58 (inactive)
CAVVCGSMSYAGNASASA [HC82] | -0.0603 (inactive) | -1.58 (inactive) | 0.38 (inactive)
